Screens as filed in PubChem.
The list is not random: actives were taken first. Their share in the collection is about 3.4%.
PP1 counter – PP1-alpha (human) inhibition in PP5 counter-screen; P62136; purified PP1alpha, OMFP fluorescence; inhibition, % at 6.7 µM; actives 0.9% (n = 320,000);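 active means inhibition above the mean inhibition of all tested compounds plus 3 SD, computed separately for each screening campaign, cut at about 15% in these data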
pPAFAH inh – inhibitors of human plasma PAF acetylhydrolase (pPAFAH) | Q13093 | recombinant pPAFAH, FP-rhodamine probe fluorescence polarization | inhibition, % at 3.39 µM | actives 1.5% (n = 330,000) | AID 463082;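 active means inhibition above the mean inhibition across the screen plus 3 SD, cut at about 25% in these data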;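 further: inhibitors block binding of the rhodamine activity-based probe so polarization drops; 0% = enzyme with DMSO and 100% = wells lacking pPAFAH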
Target sequence (Q13093 whole entry, looked up): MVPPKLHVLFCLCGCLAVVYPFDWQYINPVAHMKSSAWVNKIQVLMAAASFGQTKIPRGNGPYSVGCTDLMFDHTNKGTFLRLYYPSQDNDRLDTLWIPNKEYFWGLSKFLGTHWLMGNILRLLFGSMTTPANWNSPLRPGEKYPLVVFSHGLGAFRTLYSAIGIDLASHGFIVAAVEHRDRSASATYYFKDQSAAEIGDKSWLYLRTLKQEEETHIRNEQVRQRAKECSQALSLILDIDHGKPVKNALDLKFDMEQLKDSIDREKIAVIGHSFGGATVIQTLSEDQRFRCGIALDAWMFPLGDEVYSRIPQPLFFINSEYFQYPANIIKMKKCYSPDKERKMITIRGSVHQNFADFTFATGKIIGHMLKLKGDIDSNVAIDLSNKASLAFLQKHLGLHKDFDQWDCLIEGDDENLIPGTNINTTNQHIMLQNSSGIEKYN
PAFAH2 inh – inhibitors of human PAFAH2; Q99487; recombinant PAFAH2, FP-rhodamine activity probe, fluorescence polarization; inhibition, % at 3.39 µM; actives 0.99% (n = 340,000);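 active means inhibition above the mean over all tested compounds plus 3 SD, cut at about 30% in these data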;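 further: inhibitors block probe labeling of enzyme so polarization drops; 0% = enzyme with DMSO and 100% = wells lacking PAFAH2 protein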
PAFAH1B2 FP inh – PAFAH1B2 (human) inhibition | P68402 | recombinant PAFAH1B2, FP-rhodamine activity probe, fluorescence polarization | inhibition, % at 3.39 µM | actives 1.2% (n = 340,000);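 active means inhibition above the mean of all tested compounds plus 3 SD, cut at about 24% in these data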;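 further: 0% = enzyme with DMSO and 100% = wells lacking PAFAH1B2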
PP5 primary – inhibitors of human protein phosphatase 5 (PP5). P53041. inhibition, % at 6.7 µM. actives 0.18% (n = 320,000). purified PP5c, OMFP substrate fluorescence;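 active means inhibition above the campaign's mean inhibition across all tested compounds plus 3 SD, cut at about 9.5% in these data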;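 further: 0% = DMSO only and 100% = 100 µM cantharidin control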
PAFAH1B3 inh – blocks human PAF acetylhydrolase 1B catalytic subunit 3. Q15102. recombinant PAFAH1B3, FP-rhodamine probe, fluorescence polarization. inhibition, % at 3.39 µM. actives 0.28% (n = 340,000). AID 492972;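 active means inhibition above the screen-wide average of all tested compounds plus 3 SD, cut at about 25% in these data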;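 further: 0% = enzyme with DMSO only and 100% = wells lacking PAFAH1B3 protein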
* = called active by the depositor; . = no result given; + = active, no number.

SMILES | PP1 counter | pPAFAH inh | PAFAH2 inh | PAFAH1B2 FP inh | PP5 primary | PAFAH1B3 inh
CN(C[C@H](Cc1ccccc1)N(C[C@H](Cc1cccc2ccccc12)N(CCc1ccccc1)N=O)N=O)N=O | 16* | 0 | 3 | -7 | 4 | 3
COc1cc(CNc2ccc(N3CCCC3)cc2)ccc1OCc1ccccc1 | 9 | 29* | 6 | 2 | 1 | 18
CC(=O)Nc1ccc(NS(=O)(=O)c2ccc3ccccc3c2)cc1 | -3 | 3 | -3 | 10 | 3 | -11
O=C(CSc1ncnc2c1nnn2Cc1ccccc1)NC1CCCCC1 | -3 | 2 | 0 | 0 | -1 | 8
Cc1ccc(CCSCC(=O)O)cn1 | -2 | -5 | 6 | 6 | 0 | 6
COCc1ccc(CN2CCCC(C(=O)Nc3ccc(-c4cscn4)cc3)C2)o1 (configuration not stated) | -3 | 8 | 3 | 1 | 4 | 3
CC(Sc1nnc(NCc2ccccc2)s1)C(=O)Nc1ccc2c(c1)C(=O)c1ccccc1C2=O (configuration not stated) | 17* | 16 | -31 | 19 | 3 | 0
Nc1ccc(Br)c2c1C(=O)c1ccccc1C2=O | 3 | 25* | . | . | 6 | .
Cc1cccc(NC(=O)CSc2nc3ccc(NC(=O)CSc4nnnn4-c4ccccc4)cc3s2)c1C | 0 | 1 | . | . | 1 | .
Cc1cc(C)n(CCCNC(=O)C2CC(=O)N(Cc3ccccc3)C2)n1 (configuration not stated) | -2 | 1 | 3 | 2 | 1 | 9
CC(Sc1cccc[n+]1[O-])C(=O)Nc1ccc(Oc2ccccc2)cc1 (configuration not stated) | -1 | 8 | 11 | 5 | -1 | 14
CCCCC[C@@H]1C=C(C(=O)O)[C@H](c2cccc(C)c2)N1S(=O)(=O)c1ccc(C)cc1 | . | 1 | 11 | 5 | . | 5
Cc1cc(SCC(=O)N/N=C/c2ccc(O)c(O)c2)nc2ccccc12 | 1 | 27* | 32* | -2 | -2 | 15
Cc1cc(SCC(=O)N/N=C/c2ccc(O)c(O)c2)c(C)cc1Br | 1 | 26* | -8 | 3 | 1 | 23
Cc1[nH]nc(-c2ccc(O)cc2O)c1Oc1ccccc1 | 4 | 2 | 1 | 27* | 4 | 5
O=C(O)c1ccc(N/N=C/C2=C(N3CCOCC3)C(=C\c3ccccc3)/CC2)cc1 | 5 | 28* | 8 | 4 | 2 | 8
Cc1ccc(S(=O)(=O)N2CCC(C(=O)OCCOc3ccccc3)CC2)cc1C | -2 | 28* | 9 | 4 | 0 | 11
O=C(N/C=C/c1ccco1)NCc1ccccc1 | 3 | 22 | 9 | -5 | 2 | -3
Cc1cc(C(=O)Nc2c(C)nn(Cc3ccccc3Cl)c2C)no1 | -5 | 26* | -1 | 3 | -3 | 4
Cn1c(=S)[nH]c2sc3c(c2c1=O)CCC(C(C)(C)C)C3 (configuration not stated) | 1 | 0 | 15 | 44* | 4 | 2
COc1ccc(CN(C(=O)c2oc3cc(C)ccc3c2C)C2CCS(=O)(=O)C2)cc1OC (configuration not stated) | 0 | 0 | 1 | 2 | 5 | 6
CCOC(=O)CCCN1CC(O)=C(c2nc(-c3ccc(Cl)cc3)cs2)C1=N | 17* | 13 | 15 | 0 | 5 | 5
CC(=O)C1=C(O)C(=O)N(c2ccc(Br)cc2)C1c1cccc(F)c1 (configuration not stated) | 16* | 2 | 4 | 6 | 2 | -1
CC1CN(C(=S)Nc2ccccc2C(F)(F)F)CC(C)O1 (configuration not stated) | -5 | -1 | -2 | -6 | -1 | 3
O=C(COC(=O)c1sc2ccccc2c1Cl)NCC1CCCCC1 | 1 | 27* | 15 | 4 | 1 | 0
